GC-A act – GC-A (human) enzyme activation | P16066 | HEK293 GC-A cells, cGMP TR-FRET, EC30 ANP; 0% at EC30 ANP, 100% saturating ANP | activation, % at 10 µM | hit rate 0.14% among 370,000 | AID 1671463; in the data active means activation above about 40%
FAS TE block – FAS thioesterase (human) inhibition; hit rate 0.67% among 360,000; inhibition, % at 15 µM; AID 602261; recombinant FAS-TE, OMFH fluorogenic substrate, fluorescence endpoint; P49327;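 active means compounds whose normalised, plate-corrected inhibition of enzyme fluorescence in the single-dose primary screen is 50% or more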
ADAM10 inh – inhibitors of human ADAM10; recombinant ADAM10, EDANS/DABCYL FRET peptide cleavage, 3 h; inhibition, % at 7 µM; hit rate 0.62% among 370,000; AID 720582;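 active means inhibition above a per-campaign cutoff equal to the mean of compounds falling between control-based bounds plus 3 SD, cut at about 20% in these data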
GC-B act – GC-B (human) receptor activation | P20594 | HEK293-GC-B cells, CNP EC30, cGMP TR-FRET; 0% at EC30 CNP, 100% saturating CNP | activation, % at 10 µM | hit rate 0.11% among 370,000 | AID 1920062;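 active means activation at 10 µM reaching about 35% in either raw or pattern-adjusted values, limit read from the data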
ADAM17 inh – inhibits human ADAM17. P78536. recombinant ADAM17, EDANS/DABCYL FRET peptide cleavage. inhibition, % at 6.95 µM. hit rate 0.83% among 370,000. AID 720648;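 active means inhibition above the mean of compounds lying between control limits plus 3 SD, set per campaign, cut at about 8.5% in these data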
FAS-TE inh conf – confirmation of human fatty acid synthase thioesterase inhibitors; recombinant FAS-TE, OMFH fluorogenic substrate, fluorescence; inhibition, % at 15 µM; shares compounds with FAS TE block; hit rate 45% among 2,300;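 active means compounds inhibiting the enzyme by at least 50% at 15 µM in any one of the replicates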
A number is an active result; 0 = inactive; - = no result shown. The list is not random: actives were taken first. Their share in the collection is about 2%.

SMILES | GC-A act | FAS TE block | ADAM10 inh | GC-B act | ADAM17 inh | FAS-TE inh conf
Cc1ccc(-c2cc(C(F)F)n3ncc(C(=O)Nc4c(C)nn(Cc5ccccc5Cl)c4C)c3n2)cc1 | 0 | 50 | 0 | 0 | 0 | 0
CC1CCN(S(=O)(=O)c2ccc(NC(=O)N3c4ccccc4Sc4ccccc43)cc2)CC1 | 0 | 62 | 0 | 0 | 0 | 0
COc1ccc2cc3cc(C(=O)N4CCCC(C)C4)oc3nc2c1 (centres undefined) | 0 | 71 | 0 | 0 | 0 | 71
COc1ccc(CN(C(=S)Nc2ccccc2)C2CC(=O)N(c3ccc(F)cc3)C2=O)cc1 (centres undefined) | 0 | 0 | 0 | 0 | 0 | -
CC(C)CCNC(=O)C1CC(c2cccc([N+](=O)[O-])c2)=NO1 (centres undefined) | 0 | 53 | 0 | 0 | 0 | 59
CC(C)CC(NC(=O)c1ccc(Cl)cc1)C(=O)OCc1cc([N+](=O)[O-])cc2c1OCOC2 (centres undefined) | 0 | 52 | 0 | 0 | 0 | 0
COc1ccc2ccccc2c1/C=N/NC(=S)Nc1cc(S(=O)(=O)N2CCOCC2)ccc1N1CCOCC1 | 0 | 92 | 0 | 0 | 0 | 0
O=C(c1nn2c(C(F)(F)F)cc(-c3cccs3)nc2c1Br)N1CCCc2ccccc21 | 0 | 59 | 0 | 0 | 0 | 0
CC(C)C[C@H](NC(=O)c1nc[nH]c1C(=O)N[C@@H](CCCCNC(=O)OC(C)(C)C)C(=O)OC(C)(C)C)C(=O)OCc1ccccc1 | 0 | 0 | 0 | 0 | 0 | -
CCCCNC(=S)Nc1cc([N+](=O)[O-])ccc1C | 0 | 51 | 0 | 0 | 0 | 37
C[C@@H]1CCCCO[C@@H](CN(C)S(=O)(=O)c2cccs2)[C@@H](C)CN([C@H](C)CO)C(=O)c2cc(NS(=O)(=O)c3ccccc3)ccc2O1 | 0 | 62.7 | 0 | 0 | 0 | 0
O=C(C(=O)N1CCN(S(=O)(=O)c2ccc(OC(F)(F)F)cc2)CC1)c1cccc(C(F)(F)F)c1 | 0 | - | 0 | 0 | 0 | -
Cc1cccn2c(=O)c(/C=C(\C#N)S(=O)(=O)c3ccccc3)c(N3CCN(c4ccccc4)CC3)nc12 | 0 | 66 | 0 | 0 | 0 | 0
COc1ccc(CSc2nnc(SCC(=O)Nc3ccc4c(c3)OCO4)s2)cc1 | 0 | - | 0 | 0 | 0 | -
C[C@@H](O)CC#Cc1ccc2oc(=O)c(-n3cc(-c4ccsc4)nn3)cc2c1 | 0 | 0 | 0 | 0 | 0 | -
O=C(COC(=O)c1cc([N+](=O)[O-])ccc1Cl)NC1CCCC1 | 0 | 80 | 0 | 0 | 0 | 87
CCOC(=O)Cn1nnc(-c2ccccc2)n1 | 0 | 0 | 0 | 0 | 0 | -
O=C(NC1CCCC1)C1(C(=O)C2CC2)CC(c2ccccn2)=NO1 (centres undefined) | 0 | - | 0 | 0 | 0 | -
CC(C)(C)c1ccc(C(=O)NCC(=O)OCc2ccc([N+](=O)[O-])cc2)cc1 | 0 | 71 | 0 | 0 | 0 | 83
CCOC(=O)[C@@]12CCCC3=C1N(CCC3)C(=O)[C@H]2CC(=O)N1CCN(C(=O)C2CC2)CC1 | 0 | - | 0 | 0 | 0 | -
CCOc1ccc(-c2csc(/C(C#N)=C\c3ccc(O)c([N+](=O)[O-])c3)n2)cc1 | 0 | 72 | 0 | 0 | 0 | 61
CCOC(=O)CC[C@@]1(C(=O)OCC)C[C@@H](CC(=O)N2CCSCC2)C(=O)N2CCCC=C21 | 0 | - | 0 | 0 | 0 | -
CCOc1ccc(C(=O)COC(=O)c2cc([N+](=O)[O-])ccc2N2CCOCC2)cc1 | 0 | 69 | 0 | 0 | 0 | 63
CCCCN(CCCNC(=O)c1c(C)cc(=O)oc1C)c1ccccc1 | 0 | 51.1 | 0 | 0 | 0 | 0
O=C(CCNC(=O)c1ccc([N+](=O)[O-])cc1)NCCc1ccccc1 | 0 | 60 | 0 | 0 | 0 | 46
SMILES | GC-A act | FAS TE block | ADAM10 inh | GC-B act | ADAM17 inh | FAS-TE inh conf
O=C(C[C@H]1C[C@H](C(=O)N2CCOCC2)[C@@]2(CCC3CCCC3)c3[nH]c4ccc(Cl)cc4c3CCN2C1=O)NCCCn1ccnc1 | 0 | 55 | 0 | 0 | 0 | 0
COc1ccc(-c2noc(C3CCCN(C(=O)Nc4cccc(C)c4)C3)n2)cc1 (centres undefined) | 0 | - | 0 | 0 | 0 | -
COc1cc(-c2ccc(Nc3ccccc3C(=O)O)c(OC)c2)ccc1Nc1ccccc1C(=O)O | 0 | 71 | 0 | 0 | 0 | 73
Cc1ccc(S(=O)(=O)c2cc3c(=O)n4ccccc4nc3n(C)c2=N)cc1C | 0 | 0 | 0 | 0 | 0 | -
O=C1C2ON(c3ccccc3)C(c3cccnc3)C2C(=O)N1c1ccc(Cl)c(Cl)c1 (centres undefined) | 0 | 60 | 0 | 0 | 0 | 60
CCOC(=O)c1c(NC(C)=O)sc2c1CCC(C=NCCCN(CC)CC)=C2Sc1ccccc1 | - | 56 | - | - | - | 0
Cc1cccc(N2CCN(C(=O)COc3ccc4ccc(=O)oc4c3)CC2)c1C | 0 | 70 | 0 | 0 | 0 | 83
COc1cc2c(cc1NC(=O)c1cc(-c3ccccn3)nc3ccccc13)oc1ccccc12 | 0 | 57 | 0 | 0 | 0 | 0
CC(=O)N1CCCN(C(=O)Cn2cnc3ccccc3c2=O)CC1 | 0 | - | 0 | 0 | 0 | -
CC(NC(=O)CSc1n[nH]c(N)n1)c1ccccc1 (centres undefined) | 0 | 0 | 0 | 0 | 0 | -
COc1ccc(CNC(=O)/C=C/c2ccccc2[N+](=O)[O-])cc1 | 0 | 0 | 0 | 0 | 0 | -
O=C1OCCN1C(=O)[C@H]1[C@H](c2ccc(Cl)cc2)C(c2ccccc2)=NN1c1ccccc1 | 0 | 0 | 0 | 0 | 0 | -
Nn1c(SCc2cccc3ccccc23)nnc1-c1cc(-c2ccc(F)cc2)n[nH]1 | 0 | - | 0 | 0 | 0 | -
O=C(Cn1c(=O)n(-c2ccccc2)c(=O)c2sccc21)NCc1ccccc1 | 0 | 0 | 0 | 0 | 0 | -
CCN(CC)S(=O)(=O)c1cccc(NC(=O)CC2CCCC2)c1 | 0 | 0 | 0 | 0 | 0 | -
CC1(c2ccccc2)CC(C)(C)N2C(=O)/C(=C3\SC(=S)NC3=O)c3cccc1c32 (centres undefined) | 0 | 78 | 0 | 0 | 0 | 0
COc1cc(OC)c(C2=NOC(C(=O)N3CCc4ccccc4C3)C2)cc1Cl (centres undefined) | 0 | 80 | 0 | 0 | 0 | 60
CCCC12CN(C(=O)c3ccc([N+](=O)[O-])cc3)CC(C)(CN(C(=O)c3ccc([N+](=O)[O-])cc3)C1)C2=O | 0 | 55 | 0 | 0 | 0 | 62
Cc1ccc(C(=O)NCc2ccco2)cc1S(=O)(=O)N1CCCCC1 | 0 | 0 | 0 | 0 | 0 | -
CS(=O)(=O)c1cc([N+](=O)[O-])c(Sc2nc3ccccc3[nH]2)c([N+](=O)[O-])c1 | 0 | 51 | 0 | 0 | 0 | 0
